Bioassay records from PubChem BioAssay.
The list is not random: actives were taken first. Their share in the collection is about 3.6%.
Sm TGR inh: blocks Schistosoma mansoni thioredoxin glutathione reductase | Q962Y6 | purified TGR, DTNB reduction, TNB absorbance 405 nm | Potency, µM (titrated, usually from 114 µM), actives largely listed as inhibitors | 360,000 tested, 3% active | AID 485364; further: nearly all actives have a fitted effect of over 60% in size
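Kinetic colorimetric format: TGR-catalysed, NADPH-driven DTNB reduction monitored via TNB absorbance. Enzyme dispensed at 20 nM; compound exposure 15 min at room temperature before reaction start.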
AmpC detergent: blocks E. coli AmpC beta-lactamase in detergent assay; P00811; AmpC hydrolysis of nitrocefin, absorbance 480 nm, 0.01% Triton; Potency, µM (highest dose often 114 µM), most hits filed as inhibitors; 370,000 tested, 0.041% active; further: nearly all actives have a fitted effect of over 25% in size
Target sequence (P00811 whole entry, looked up): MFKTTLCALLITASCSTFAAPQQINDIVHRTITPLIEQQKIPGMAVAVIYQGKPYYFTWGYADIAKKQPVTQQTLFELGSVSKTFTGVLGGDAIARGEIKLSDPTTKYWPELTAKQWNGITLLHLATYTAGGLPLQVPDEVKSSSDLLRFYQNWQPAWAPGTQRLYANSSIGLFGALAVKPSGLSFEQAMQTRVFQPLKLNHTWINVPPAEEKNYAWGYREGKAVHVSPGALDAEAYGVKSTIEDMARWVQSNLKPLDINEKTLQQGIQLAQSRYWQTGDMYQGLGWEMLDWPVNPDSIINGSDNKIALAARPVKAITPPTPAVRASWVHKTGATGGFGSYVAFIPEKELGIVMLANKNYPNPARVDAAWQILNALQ
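AmpC (5.3 nM in the dispensed reagent) in 20 mM phosphate pH 7.0 with 0.01% (detergent screen) or 0.0001% Triton X-100 was preincubated with compounds for 15 min at room temperature. Nitrocefin was then added from an 800 uM solution, and hydrolysis was followed at 480 nm.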
Giardia FBPA inh: blocks Giardia fructose-bisphosphate aldolase activity. purified Giardia FBPA. Potency, µM (doses to about 59.6 µM), hits mostly inhibitors. 290,000 tested, 0.71% active. AID 2451; further: nearly all actives have a fitted effect of over 55% in size
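Giardia FBPA (40 nM reagent) was preincubated 10 min at RT with compound (up to 57.5 uM final), then substrate plus GAPDH/TPI/NAD/arsenate coupling system with diaphorase/resazurin was added; resorufin fluorescence (525/598 nm) was read after 20 min.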
AmpC no deterg: inhibitors of E. coli AmpC beta-lactamase without detergent; AID 485341; 330,000 tested, 0.52% active; Potency, µM (doses to about 57.1 µM), most hits filed as inhibitors; P00811; AmpC nitrocefin hydrolysis, absorbance 480 nm, 0.0001% Triton; further: nearly all actives have a fitted effect of over 20% in size
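AmpC (5.3 nM in the dispensed reagent) in 20 mM phosphate pH 7.0 with 0.01% (detergent screen) or 0.0001% Triton X-100 was preincubated with compounds for 15 min at room temperature. Nitrocefin was then added from an 800 uM solution, and hydrolysis was followed at 480 nm.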
A number is an active result; . = inactive; ? = inconclusive; / = no result given. The call rests on the fitted dose curve; in most records, active means well fitted curve in the direction sought with a large enough effect; inconclusive means small, poorly fitted or top-dose-only effect, or another doubt; inactive means no such curve, though single readings can be large; an effect the other way counts as inactive or inconclusive.

SMILES	Sm TGR inh	AmpC detergent	Giardia FBPA inh	AmpC no deterg
O=C(NN1C(=O)/C(=C/c2cc([N+](=O)[O-])ccc2O)SC1=S)c1ccccc1O	35.5µM	.	/	.
O=C(NCSc1ccccc1)c1ccccc1	.	.	/	.
Cc1occc1-c1nnc(SCC(=O)N2CCc3ccccc32)o1	25.1µM	.	.	.
CCC(=O)NC(=S)Nc1cccc(NC(=O)c2ccco2)c1	.	.	.	.
CC(=O)c1ccc(-c2cccc(-c3cc(=O)oc4ccc(C(C)(C)C)cc34)c2)cc1	/	/	.	.
CCCCN(C)Cc1c(C(=O)N2CCc3ccccc3C2)nc2ccc(Cl)cn12	45µM	.	.	.
Cc1cccc(C)c1NC(=O)CNC(=O)CCCc1c[nH]c2ccccc12	.	.	/	.
C=CCNc1nc(Nc2ccc([N+](=O)[O-])cc2)nc(N2CCCC2)n1	.	.	.	.
CCCCNC(=O)c1ccc(CS(=O)(=O)c2ccc(C)cc2)o1	45µM	.	.	.
CC(C)Oc1ccc(CNC(=O)c2cccc(NC(=O)N3CCSc4ncccc43)c2)cc1	.	.	/	/
CS(=O)(=O)N(CC(=O)N1CCCC1)Cc1ccc(F)cc1	39.8µM	.	.	.
CCCSc1oc(-c2ccco2)nc1S(=O)(=O)c1ccc(C)cc1	.	.	.	.
CC(=O)NS(=O)(=O)c1ccc(NC(=O)CSc2ccc(C)cc2)cc1	/	.	.	.
COc1ccccc1Nc1nnc(SCC(=O)Nc2nc(-c3ccc(F)cc3)cs2)s1	.	.	.	15.8µM
CC1CN(C2CCN(S(=O)(=O)c3ccc(F)cc3)CC2)CC(C)O1 (configuration not stated)	40µM	.	.	.
CCOC(=O)c1[nH]ncc1CN1CCCC(C(=O)c2ccc(C(C)(C)C)cc2)C1 (configuration not stated)	.	.	.	.
CC(C)(C)C1=CC(=O)C(N2CCOCC2)=CC1=O	.	.	1.8µM	.
CCc1c(C)sc(NC(=O)c2cccs2)c1C#N	.	.	?	.
Cc1ccc(C)c(N=Cc2cc3c(cc2[N+](=O)[O-])OCO3)c1	.	.	3.2µM	.
COc1ccc(-n2ccc(=O)c(C(=O)O)n2)c(OC)c1	.	.	.	.
COc1ccc(CNC(=O)CC2C(=O)NCCN2CC(C)(C)C)c(OC)c1 (configuration not stated)	.	.	.	.
Cc1cc(C)c(NC(=O)CSc2ncc(S(=O)(=O)c3ccc(C(C)(C)C)cc3)c(=O)[nH]2)c(C)c1	.	.	/	/
Cc1ccc(S(=O)(=O)n2nc(OC(=O)c3cccs3)cc2N)cc1	.	.	.	.
CCSc1ccc(-c2ccco2)nn1	12.6µM	.	.	.
CCOC(=O)c1ccccc1NC(=O)CSc1cn(CC(=O)N2CCOCC2)c2ccccc12	.	.	/	/
SMILES	Sm TGR inh	AmpC detergent	Giardia FBPA inh	AmpC no deterg
O=C1NN(c2ccccc2)C(=O)/C1=C\c1ccccc1	?	.	?	.
COc1ccc(S(=O)(=O)Cc2ccc(C(=O)NCCCN3CCc4ccccc4C3)o2)cc1	44.7µM	.	?	.
CC1(C)CC(NC(=S)Nc2ccc([N+](=O)[O-])cc2)CC(C)(C)N1	50.1µM	.	.	.
CCNS(=O)(=O)c1ccc(NC(=O)Nc2cc(C)ccc2OC)cc1	.	.	.	11.2µM
CN(C)S(=O)(=O)c1cccc(NC(=O)c2ccc(COc3ccccc3)cc2)c1	.	.	.	.
Cc1c2c(c(O)c3c(O)cccc13)C(=O)O[C@H]2C1C(N(C)C)C(O)=C(C(N)=O)C(=O)[C@H]1O (some centres not stated)	/	/	9.98µM	/
Cc1ccc(OCC(=O)Nc2ccc(Cl)cc2C(=O)c2ccccc2)cc1	.	.	.	.
CCN(CC)C(=O)Cn1c(=O)cc(C)c2c(C)nn(-c3ccc(C)cc3)c21	.	.	/	/
C=CCCCCCCCC(=O)OC	50.1µM	.	.	.
